Active and inactive are the calls of the source. Unless noted, no rule for the calls is given here.
Assays:
[1] = tested on: XIP peptide (Xip251-270) binding; assay: small-molecule binders of XIP peptide, primary screen, biochemical, small-molecule microarray, fluorescence 635/667 nm, 0.1 µg/mL protein (AID 1182); conditions: fluorescent protein binding, 635 nm, higher = more signal, called active from +8 up or from −8 down
XIP peptide (Xip251-270) = assay: small-molecule binders of XIP peptide, primary screen, biochemical, small-molecule microarray, fluorescence 635/667 nm, 0.5 µg/mL protein (AID 1183); conditions: small-molecule microarray binding, fluorescence 635 nm; higher = more signal
[2] = Plasmodium falciparum growth inhibition, primary screen, strain 3D7, DAPI fluorescence, 100 nL (AID 1184);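 also: parasites grown inside human red blood cells in medium with human serum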; conditions: P. falciparum 3D7 growth, 3 d, higher = more signal
[3] = molecular target: Homeobox protein Hox-A13 (Mus musculus) (UniProt Q62424); assay: inhibitors of HoxA13-DNA binding, primary screen, biochemical, fluorescence polarization, labeled oligonucleotide (AID 1185); conditions: 15 min, higher = more signal, called active from +8 up or from −8 down
[4] = inhibitors of hydroxyurea-induced Chk1 phosphorylation, primary screen, imaging, HeLa, phospho-Chk1 antibody, percent positive cells (AID 1186); conditions: hydroxyurea-induced phospho-Chk1 immunofluorescence imaging, higher = more signal
[5] = inhibitors of hydroxyurea-induced Chk1 phosphorylation, primary screen, imaging, HeLa, phospho-Chk1 nuclear intensity (AID 1187); conditions: hydroxyurea-induced phospho-Chk1 immunofluorescence imaging, higher = more signal

Homeobox protein Hox-A13 (Mus musculus), sequence (Q62424 whole entry, looked up): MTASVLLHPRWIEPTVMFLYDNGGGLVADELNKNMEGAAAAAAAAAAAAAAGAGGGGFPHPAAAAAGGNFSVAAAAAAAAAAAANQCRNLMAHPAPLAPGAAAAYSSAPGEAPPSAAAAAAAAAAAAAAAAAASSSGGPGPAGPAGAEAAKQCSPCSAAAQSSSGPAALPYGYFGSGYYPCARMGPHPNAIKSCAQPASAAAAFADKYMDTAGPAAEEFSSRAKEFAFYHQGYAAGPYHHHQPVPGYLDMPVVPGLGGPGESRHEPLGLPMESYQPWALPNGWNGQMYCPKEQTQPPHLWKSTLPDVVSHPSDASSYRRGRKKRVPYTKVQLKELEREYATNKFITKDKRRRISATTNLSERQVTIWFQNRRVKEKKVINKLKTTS

CC(C)[Si](C#Cc1ccc(Oc2ccccc2)cc1)(O[Si](C#Cc1ccc(Oc2ccccc2)cc1)(C(C)C)C(C)C)C(C)C
composite z-score [1]: 0.467 (inactive)
composite z-score (XIP peptide (Xip251-270)): -0.0968
z-score [2]: -1.37
z-score [3]: -2.37 (inactive)
z-score [4]: -1.01 (inactive)
z-score [5]: -0.556 (inactive)

COC(=O)C(CC#Cc1ccc2c(c1)[C@]1(C(=O)N2)[C@H](c2ccc(OCCO)cc2)N2[C@H](c3ccccc3)[C@H](c3ccccc3)OC(=O)[C@H]2[C@@H]1C(=O)N1CCc2cc(OC)c(OC)cc2C1)C(=O)OC
composite z-score [1]: 0.0734 (inactive)
composite z-score (XIP peptide (Xip251-270)): 0.78
z-score [2]: -2
z-score [3]: -1.29 (inactive)
z-score [4]: 0.192 (inactive)
z-score [5]: 0.492 (inactive)

C=C(C(=O)CC[C@@H](OC(=O)c1cccnc1)c1ccccc1OCCO)C(C)C
composite z-score [1]: 0.79 (inactive)
composite z-score (XIP peptide (Xip251-270)): 0.209
z-score [2]: -2.27
z-score [3]: -3.56 (inactive)
z-score [4]: 0.434 (inactive)
z-score [5]: 0.993 (inactive)

O=C1c2ccccc2[C@](Cc2ccccc2I)(C(=O)NCC(F)(F)F)[C@H](c2ccc(CO)cc2)N1Cc1ccccc1Cl
composite z-score [1]: 0.149 (inactive)
composite z-score (XIP peptide (Xip251-270)): 0.776
z-score [2]: -0.562
z-score [3]: -4.2 (inactive)
z-score [4]: -0.151 (inactive)
z-score [5]: -0.557 (inactive)

COC(=O)[C@@]1(Cc2ccc(OC)cc2)[C@H]2c3cc(C(=O)N4CCCC4)n(Cc4ccc(O)c(OC)c4)c3C[C@H]2CN1C(=O)c1ccccc1
composite z-score [1]: 1.29 (inactive)
composite z-score (XIP peptide (Xip251-270)): 0.575
z-score [2]: -1.65
z-score [3]: -4.69 (inactive)
z-score [4]: 0.449 (inactive)
z-score [5]: 0.27 (inactive)

COc1ccc(/C=C/C=O)cc1
composite z-score [1]: -0.338 (inactive)
composite z-score (XIP peptide (Xip251-270)): 0.185
z-score [2]: 1.01
z-score [3]: 0.0055 (inactive)
z-score [4]: 0.0257 (inactive)
z-score [5]: 0.0335 (inactive)

CC(C)C[C@@H]1NC(=O)[C@@H]2C[C@H](C(=O)O)[C@H](c3cccc(OCCO)c3)N2C1=O
composite z-score [1]: 1.04 (inactive)
composite z-score (XIP peptide (Xip251-270)): 0.708
z-score [2]: -0.222
z-score [3]: -2.76 (inactive)
z-score [4]: 0.0342 (inactive)
z-score [5]: 0.153 (inactive)

C=C(C)[C@@H]1CC=C(C(O)C2C=CC3C(=O)N(C)C(=O)C3N2Nc2ccccc2)CC1 (stereo not given in full)
composite z-score [1]: 0.469 (inactive)
composite z-score (XIP peptide (Xip251-270)): 0.147
z-score [2]: -0.0575
z-score [3]: -4.59 (inactive)
z-score [4]: -0.63 (inactive)
z-score [5]: -0.968 (inactive)

NCCCCCCNC(=O)[C@@H]1C[C@@H]2C(=O)NCC(=O)N2[C@@H]1c1ccc(O)cc1
composite z-score [1]: -0.0092 (inactive)
composite z-score (XIP peptide (Xip251-270)): 0.755
z-score [2]: -0.634
z-score [3]: -1.98 (inactive)
z-score [4]: 0.563 (inactive)
z-score [5]: 0.457 (inactive)

COc1ccc([Si](C)(C)[C@@H]2[C@@H](CC(=O)N3CCC[C@H]3CO)O[C@]3(C(=O)N(c4ccccc4)c4ccccc43)[C@H]2C)cc1
composite z-score [1]: -0.152 (inactive)
composite z-score (XIP peptide (Xip251-270)): 0.591
z-score [2]: -0.831
z-score [3]: -5.71 (inactive)
z-score [4]: -0.845 (inactive)
z-score [5]: -1.31 (inactive)

Cc1ccc(S[C@]2(C(=O)NCCCN(C)C)CC(=O)N(Cc3cc(C(F)(F)F)cc(C(F)(F)F)c3)[C@@H]2c2ccc(CO)cc2)cc1
composite z-score [1]: -0.497 (inactive)
composite z-score (XIP peptide (Xip251-270)): -0.583
z-score [2]: 0.798
z-score [3]: -2.68 (inactive)
z-score [4]: 0.112 (inactive)
z-score [5]: -0.331 (inactive)

O=C1N[C@@H](Cc2ccccc2)C(=O)N2[C@@H]1C[C@@H](C(=O)O)[C@H]2c1cccc(OCCO)c1
composite z-score [1]: 0.779 (inactive)
composite z-score (XIP peptide (Xip251-270)): 0.465
z-score [2]: 0.193
z-score [3]: -3.04 (inactive)
z-score [4]: -0.22 (inactive)
z-score [5]: 0.101 (inactive)

CC(C)C(O)C1C=CC2C(=O)NC(=O)C2N1Nc1ccc(Cl)cc1Cl (stereo not given)
composite z-score [1]: 0.471 (inactive)
composite z-score (XIP peptide (Xip251-270)): -0.615
z-score [2]: 0.0359
z-score [3]: -3.95 (inactive)
z-score [4]: 0.998 (inactive)
z-score [5]: 0.237 (inactive)

COCCOC(=O)N1C(=O)[C@@]2(c3ccccc31)[C@H](c1ccc(O)cc1)N1[C@H](c3ccccc3)[C@H](c3ccccc3)OC(=O)[C@H]1[C@@H]2C(=O)Nc1nc2ccccc2s1
composite z-score [1]: 0.343 (inactive)
composite z-score (XIP peptide (Xip251-270)): 0.78
z-score [2]: 0.194
z-score [3]: -0.526 (inactive)
z-score [4]: -0.0228 (inactive)
z-score [5]: 0.221 (inactive)

COc1cc2c(cc1OC)CN(C(=O)[C@@H]1[C@H]3C(=O)O[C@H](c4ccccc4)[C@H](c4ccccc4)N3[C@H](c3ccccc3OCCO)[C@@]13C(=O)Nc1ccc(C#CCCO)cc13)CC2
composite z-score [1]: 2.75 (inactive)
composite z-score (XIP peptide (Xip251-270)): 0.827
z-score [2]: -2.18
z-score [3]: 3.45 (inactive)
z-score [4]: 0.14 (inactive)
z-score [5]: 0.598 (inactive)

Source: PubChem BioAssay
